Data reported in PubChem BioAssay.
Active and inactive are the calls of the source.

What was measured:
[1] = optical density shifts of acrAB sulA E. coli – strain DRC41, OD650, 48 h, E. coli filamentation inducer project, primary screen (AID 1152); details: higher = more signal, called active from +8 up or from −8 down;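 note: E. coli MC1000 strain DRC41 lacking acrAB efflux pump and sulA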
[2] = probe aLefty1 binding on compound microarray – biochemical, small-molecule microarray, 635/667 nm fluorescence, primary screen (AID 1153); details: higher = more signal;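 note: score merges spot fluorescence with signal-to-noise ratio from the scanned slide images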
[3] = plasmodial surface anion channel blockers, osmotic lysis – cell-based, P. falciparum Indochina, OD700, 1 h, primary screen (AID 1154); details: P. falciparum Indochina infected RBC osmotic lysis, higher = more signal, called active from +8 up or from −8 down
[4] = plasmodial surface anion channel blockers, osmotic lysis – cell-based, P. falciparum Indochina, OD700, 2 h, primary screen (AID 1155);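 note: lysis reports solute entry through the parasite surface anion channel PSAC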; details: P. falciparum Indochina infected erythrocytes, higher = more signal, called active from +8 up or from −8 down
[5] = changes in parasitized red cell lysis, either direction – P. falciparum Indochina, OD700, 3 h, PSAC antagonist project, primary screen (AID 1156); details: P. falciparum-infected erythrocytes, osmotic lysis, higher = more signal, called active from +8 up or from −8 down
[6] = plasmodial surface anion channel blockers, osmotic lysis – cell-based, P. falciparum Indochina, OD700, 18 h, primary screen (AID 1157); details: P. falciparum Indochina infected erythrocytes, osmotic lysis OD700, 18 h; higher = more signal, called active from +8 up or from −8 down
[7] = S6 kinase pathway phospho-S6 level changes – cell-based, A549, cytoblot, luminescence, serum-stimulated, primary screen (AID 1158); details: 5 h, higher = more signal;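 note: serum-stimulated A549 lung adenocarcinoma cells; signal is phosphorylated S6 detected by cytoblot immunostaining with HRP secondary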
[8] = biological target: NADPH oxidase 2 (Homo sapiens) (UniProt P04839); experiment: compounds shifting NOX2 Amplex Red fluorescence – cell-based, HEK293-NOX2, PMA-stimulated, NOX inhibitor project, primary screen (AID 1159); details: 45 min, higher = more signal, called active from +8 up or from −8 down; note: test concentration not given here
Sequence of NADPH oxidase 2 (Homo sapiens) (P04839 whole entry, looked up): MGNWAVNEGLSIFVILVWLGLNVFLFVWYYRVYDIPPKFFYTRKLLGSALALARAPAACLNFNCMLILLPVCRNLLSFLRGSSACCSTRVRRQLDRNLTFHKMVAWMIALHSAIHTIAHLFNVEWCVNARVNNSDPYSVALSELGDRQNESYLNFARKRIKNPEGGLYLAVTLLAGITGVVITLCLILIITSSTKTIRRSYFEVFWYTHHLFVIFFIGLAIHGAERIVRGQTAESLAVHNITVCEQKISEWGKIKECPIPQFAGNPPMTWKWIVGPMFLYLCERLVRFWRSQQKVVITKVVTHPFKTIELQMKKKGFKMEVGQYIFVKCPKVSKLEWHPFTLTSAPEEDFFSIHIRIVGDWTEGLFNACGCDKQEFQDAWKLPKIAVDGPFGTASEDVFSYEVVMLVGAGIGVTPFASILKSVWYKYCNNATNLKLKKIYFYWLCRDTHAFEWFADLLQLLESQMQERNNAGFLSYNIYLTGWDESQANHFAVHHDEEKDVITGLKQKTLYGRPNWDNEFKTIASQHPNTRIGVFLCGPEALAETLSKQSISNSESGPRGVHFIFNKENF

[9] = biological target: NADPH oxidase 4 (Homo sapiens) (UniProt Q9NPH5); experiment: compounds shifting NOX4 Amplex Red fluorescence – cell-based, HEK293-NOX4, tetracycline-induced, NOX inhibitor project, primary screen (AID 1160); details: HEK293-NOX4, Amplex Red H2O2 fluorescence, 45 min; higher = more signal, called active from +8 up or from −8 down
Sequence of NADPH oxidase 4 (Homo sapiens) (Q9NPH5 whole entry, looked up): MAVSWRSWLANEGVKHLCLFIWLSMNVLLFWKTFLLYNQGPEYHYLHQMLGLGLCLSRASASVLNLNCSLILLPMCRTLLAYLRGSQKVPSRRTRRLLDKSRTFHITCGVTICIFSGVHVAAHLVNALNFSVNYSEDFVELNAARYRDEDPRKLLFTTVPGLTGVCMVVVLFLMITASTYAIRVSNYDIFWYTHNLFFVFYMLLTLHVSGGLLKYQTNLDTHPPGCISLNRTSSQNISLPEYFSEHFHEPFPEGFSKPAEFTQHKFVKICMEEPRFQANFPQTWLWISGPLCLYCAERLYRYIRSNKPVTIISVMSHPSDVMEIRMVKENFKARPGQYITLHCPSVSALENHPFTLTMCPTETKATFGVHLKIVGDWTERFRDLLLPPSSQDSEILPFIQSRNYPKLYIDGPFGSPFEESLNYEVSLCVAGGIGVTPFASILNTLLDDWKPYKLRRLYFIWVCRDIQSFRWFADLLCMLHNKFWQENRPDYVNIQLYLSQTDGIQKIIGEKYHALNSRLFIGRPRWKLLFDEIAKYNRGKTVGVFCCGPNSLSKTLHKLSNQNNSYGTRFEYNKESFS

[10] = biological target: NADPH oxidase 5 (Homo sapiens) (UniProt Q96PH1); experiment: compounds shifting NOX5 Amplex Red fluorescence – cell-based, HEK293-NOX5, NOX inhibitor project, primary screen (AID 1161); details: HEK293-NOX5, ionomycin, 45 min, higher = more signal
Sequence of NADPH oxidase 5 (Homo sapiens) (Q96PH1 whole entry, looked up): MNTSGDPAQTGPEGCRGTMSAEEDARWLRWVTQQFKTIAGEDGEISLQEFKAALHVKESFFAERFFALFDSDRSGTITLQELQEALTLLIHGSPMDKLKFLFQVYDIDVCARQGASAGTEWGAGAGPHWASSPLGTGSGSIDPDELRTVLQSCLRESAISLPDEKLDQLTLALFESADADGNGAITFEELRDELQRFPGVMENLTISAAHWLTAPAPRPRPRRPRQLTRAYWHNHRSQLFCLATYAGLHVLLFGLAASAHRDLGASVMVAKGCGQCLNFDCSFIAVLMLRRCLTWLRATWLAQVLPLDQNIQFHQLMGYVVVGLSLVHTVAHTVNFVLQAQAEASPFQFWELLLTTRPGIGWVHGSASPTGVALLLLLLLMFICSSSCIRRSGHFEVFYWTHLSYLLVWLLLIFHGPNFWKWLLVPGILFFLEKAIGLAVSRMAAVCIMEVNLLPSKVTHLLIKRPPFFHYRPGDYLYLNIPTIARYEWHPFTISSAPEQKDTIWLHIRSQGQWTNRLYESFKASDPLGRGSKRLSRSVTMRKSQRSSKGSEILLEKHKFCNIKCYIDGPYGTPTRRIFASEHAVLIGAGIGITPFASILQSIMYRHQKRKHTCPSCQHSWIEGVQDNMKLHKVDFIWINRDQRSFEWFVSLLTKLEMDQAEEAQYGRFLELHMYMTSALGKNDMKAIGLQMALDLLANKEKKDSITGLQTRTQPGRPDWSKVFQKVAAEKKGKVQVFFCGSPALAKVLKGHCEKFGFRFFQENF

[11] = compound effects on lung adenocarcinoma cell viability – A549, calcein-AM fluorescence, 48 h, basal, profiling panel (AID 1162); details: higher = more signal; note: test concentration not given here
[12] = compound effects on differentiated 3T3-L1 adipocyte viability – cell-based, 3T3-L1 adipocytes, calcein-AM fluorescence, 48 h, basal, profiling panel (AID 1163); details: 3T3-L1 adipocytes viability, higher = more signal; note: test concentration not given here
[13] = compound effects on hepatocellular carcinoma cell viability – HepG2, calcein-AM fluorescence, 48 h, basal, profiling panel (AID 1164); details: higher = more signal; note: test concentration not given here
[14] = compound effects on multiple myeloma cell viability – MM1S, calcein-AM fluorescence, 48 h, basal, profiling panel (AID 1165); details: higher = more signal;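 note: viability of MM1S multiple myeloma cells under basal unstimulated conditions; test concentration not given here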
[15] = calcein-AM signal in unstimulated myeloma cells – cell-based, calcein-AM fluorescence, 48 h, PK04 Diversity Set, profiling panel (AID 1166); details: RPMI8226 myeloma viability, higher = more signal;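 note: cells grown under basal conditions without added stimulus; test concentration not given here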
[16] = JC-1 mitochondrial signal, unstimulated HepG2 cells – cell-based, JC-1 fluorescence, 24 h, 100 nL compound, profiling panel (AID 1167); details: HepG2 mitochondrial potential, higher = more signal; note: test concentration not given here
[17] = JC-1 mitochondrial signal, unstimulated adipocytes – cell-based, JC-1 fluorescence, 3T3-L1 adipocytes, 24 h, 100 nL compound, profiling panel (AID 1168); details: JC-1 mitochondrial fluorescence, higher = more signal, called active from +8 up or from −8 down; note: test concentration not given here
[18] = JC-1 mitochondrial signal, unstimulated myeloma cells – cell-based, JC-1 fluorescence, RPMI8226, 24 h, 100 nL compound, profiling panel (AID 1169); details: JC-1 mitochondrial potential fluorescence, higher = more signal; note: test concentration not given here
[19] = JC-1 mitochondrial signal, unstimulated MM1S myeloma – cell-based, JC-1 fluorescence, 24 h, 100 nL compound, profiling panel (AID 1170); details: MM1S mitochondrial potential, higher = more signal; note: test concentration not given here
[20] = resazurin metabolic signal in A549 cells – cell-based, resazurin fluorescence, 24 h, PK04 Diversity Set, profiling panel (AID 1171); details: A549 viability, higher = more signal, called active from +8 up or from −8 down; note: test concentration not given here

Row | SMILES | z-score [1] | composite z-score [2] | z-score [3] | z-score [4] | z-score [5] | z-score [6] | z-score [7] | z-score [8] | z-score [9] | z-score [10] | z-score [11] | z-score [12] | z-score [13] | z-score [14] | z-score [15] | z-score [16] | z-score [17] | z-score [18] | z-score [19] | z-score [20]
1 | COC(=O)c1c2oc(c1C(=O)OC)C(=O)N1CCC[C@H]1Cn1nncc1CN(Cc1ccccc1)C(=O)N[C@H](CO)CC2 | 1.53 (inactive) | 0.0429 | 0.834 (inactive) | 0.609 (inactive) | -0.418 (inactive) | 0.924 (inactive) | 0.429 | -0.521 (inactive) | 0.556 (inactive) | 1.19 | -0.0989 | -0.723 | 0.436 | 0.829 | 0.394 | 0.488 | 0.172 (inactive) | -0.136 | -0.882 | 0.744 (inactive)
2 | [N-]=[N+]=NCc1ccccc1[C@H]1OC(c2ccc(OCCCO)cc2)=N[C@@]1(Cc1ccccc1)C(=O)NCCN1CCOCC1 | 0.694 (inactive) | 0.843 | 28.1 (active) | 22.1 (active) | 3.64 (inactive) | 3.74 (inactive) | -0.281 | 0.0323 (inactive) | 1.93 (inactive) | 1.58 | 0.526 | 1.06 | 0.688 | -2.51 | -1.2 | 1.51 | -0.0131 (inactive) | -0.815 | 0.45 | 1.19 (inactive)
3 | COCCOC(=O)N1C(=O)[C@@]2(c3cc(C#CC4=CCCCC4)ccc31)[C@H](C(=O)N1CCCCCCC1)[C@H]1C(=O)O[C@H](c3ccccc3)[C@H](c3ccccc3)N1[C@@H]2c1ccc(OCCO)cc1 | -1.1 (inactive) | 1.88 | 4.58 (inactive) | 1.19 (inactive) | -0.26 (inactive) | 0.481 (inactive) | 0.118 | 0.983 (inactive) | 0.567 (inactive) | -0.934 | 0.382 | 1.74 | -0.214 | -0.774 | -0.779 | 0.225 | -3.07 (inactive) | -0.674 | -1.14 | -0.223 (inactive)
4 | COc1ccc([Si](C)(C)[C@@H]2[C@@H](CC(=O)N3Cc4ccccc4C[C@H]3CO)O[C@]3(C(=O)N(Cc4ccc(N5CCC5=O)cc4)c4ccccc43)[C@H]2C)cc1 | 0.238 (inactive) | 0.0253 | 5.02 (inactive) | 1.31 (inactive) | 0.538 (inactive) | 1.14 (inactive) | 0.0933 | 0.669 (inactive) | 0.841 (inactive) | 2.36 | -0.167 | 0.233 | 0.437 | -0.0069 | -1.76 | 1.13 | 1.37 (inactive) | -0.553 | -0.502 | -0.61 (inactive)
5 | CCCCCCCCCCC(O)C1C=CC2C(=O)N(C)C(=O)C2N1Nc1cc(OC)c(OC)c(OC)c1 (stereo not given) | -1.99 (inactive) | 0.166 | 13.6 (active) | 3.42 (inactive) | 0.214 (inactive) | 2.15 (inactive) | -0.635 | -2.1 (inactive) | -4.98 (inactive) | -0.944 | -2.12 | -0.555 | -3.26 | -3.8 | -4.07 | -0.993 | 0.485 (inactive) | -0.913 | -2.12 | -1.38 (inactive)
6 | O=C1[C@@]23C=C(Br)[C@H](C[C@@H]2COC3)[C@@]12CO2 | -1.07 (inactive) | -0.217 | 0.297 (inactive) | 0.0503 (inactive) | -0.497 (inactive) | 0.258 (inactive) | -0.679 | 0.249 (inactive) | 0.218 (inactive) | 0.139 | -0.0321 | -1.05 | -0.493 | -2.27 | -1.1 | -1.73 | 0.281 (inactive) | -0.213 | -0.809 | -0.252 (inactive)
7 | C=CC1c2cc(O)c(OC)cc2CCN1Cc1ccc([N+](=O)[O-])o1 (stereo not given) | 1.09 (inactive) | 0.0455 | 7.89 (inactive) | 1.17 (inactive) | -0.0585 (inactive) | 0.596 (inactive) | 0.325 | -3.42 (inactive) | -3.12 (inactive) | -3.25 | 0.654 | -0.187 | -0.143 | -0.429 | 0.413 | -0.22 | 0.362 (inactive) | -0.0931 | 0.877 | 0.0283 (inactive)
8 | CCOC(=O)C1=CC[C@@H](c2ccccc2)N(S(=O)(=O)c2ccc(C)cc2)[C@H]1C=Cc1ccccc1 | -1.11 (inactive) | 0.436 | 1.92 (inactive) | 1.12 (inactive) | -0.684 (inactive) | 0.779 (inactive) | -0.577 | 0.549 (inactive) | -0.395 (inactive) | 0.884 | -0.959 | -0.443 | -0.599 | -0.149 | -1.44 | 2.91 | -0.489 (inactive) | 0.0754 | -1.42 | 2.28 (inactive)
